Experimental data: PubChem BioAssay AID1159580 (chemical genetic matrix, 2015)
Among all 5,500 compounds or so, about 2,000 (36%) were called active. About 18% were inconclusive and are not listed. No stated cut-off is given here; in the data, active means normalized growth mostly below about 0.91 (no sharp cut-off); inconclusive means no clear call, values can overlap the other calls; inactive means mostly above about 0.92. This is one part of the list.

Assay: chemical genetic growth profiling, strain panel (AID 1159580);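 further: tested at 20 µM; growth read once vehicle control cultures reached saturation at 30 °C; 1 = growth at the plate median or of vehicle wells; lower values mean less growth of the strain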
Details: growth OD
[1] = S. cerevisiae deletion strains, locus YAL013W, strain DEP1, hits give low values
[2] = S. cerevisiae deletion strains, locus YJR075W, strain HOC1, hits give low values
[3] = S. cerevisiae deletion strains, locus YNL153C, strain GIM3, hits give low values
[4] = S. cerevisiae deletion strains, locus YAR019C, strain CDC15, hits give low values
[5] = S. cerevisiae deletion strains, locus YBL105C, strain PKC1, hits give low values
[6] = S. cerevisiae deletion strains, locus YBR135W, strain CKS1, hits give low values
[7] = S. cerevisiae deletion strains, locus YBR136W, strain MEC1, hits give low values
[8] = S. cerevisiae deletion strains, locus YBR160W, strain CDC28, hits give low values
[9] = S. cerevisiae deletion strains, locus YDL017W, strain CDC7, hits give low values
[10] = S. cerevisiae deletion strains, locus YDL028C, strain MPS1, hits give low values
[11] = S. cerevisiae deletion strains, locus YDL101C, strain DUN1, hits give low values
[12] = S. cerevisiae deletion strains, locus YDL108W, strain KIN28, hits give low values
[13] = S. cerevisiae deletion strains, locus YDL132W, strain cdc53, hits give low values
[14] = S. cerevisiae deletion strains, locus YDL214C, strain PRR2, hits give low values
[15] = S. cerevisiae deletion strains, locus YDR052C, strain DBF4, hits give low values
[16] = S. cerevisiae deletion strains, locus YDR054C, strain cdc34, hits give low values
[17] = S. cerevisiae deletion strains, locus YDR226W, strain ADK1, hits give low values
[18] = S. cerevisiae deletion strains, locus YDR477W, strain SNF1, hits give low values
[19] = S. cerevisiae deletion strains, locus YER123W, strain YCK3, hits give low values
[20] = S. cerevisiae deletion strains, locus YER133W, strain GLC7, hits give low values
[21] = S. cerevisiae deletion strains, locus YFL009W, strain cdc4, hits give low values
[22] = S. cerevisiae deletion strains, locus YFL029C, strain CAK1, hits give low values
[23] = S. cerevisiae deletion strains, locus YFR003C, strain YPI1, hits give low values
[24] = S. cerevisiae deletion strains, locus YFR019W, strain FAB1, hits give low values
[25] = S. cerevisiae deletion strains, locus YFR028C, strain CDC14, hits give low values
[26] = S. cerevisiae deletion strains, locus YGR040W, strain KSS1, hits give low values
[27] = S. cerevisiae deletion strains, locus YGR052W, strain FMP48, hits give low values
[28] = S. cerevisiae deletion strains, locus YGR092W, strain DBF2, hits give low values
[29] = S. cerevisiae deletion strains, locus YHR030C, strain SLT2, hits give low values
[30] = S. cerevisiae deletion strains, locus YHR079C, strain IRE1, hits give low values
[31] = S. cerevisiae deletion strains, locus YHR082C, strain KSP1, hits give low values
[32] = S. cerevisiae deletion strains, locus YHR205W, strain SCH9, hits give low values
[33] = S. cerevisiae deletion strains, locus YIL147C, strain SLN1, hits give low values
[34] = S. cerevisiae deletion strains, locus YJL095W, strain BCK1, hits give low values
[35] = S. cerevisiae deletion strains, locus YJL128C, strain PBS2, hits give low values
[36] = S. cerevisiae deletion strains, locus YJL157C, strain FAR1, hits give low values
[37] = S. cerevisiae deletion strains, locus YJR016C, strain ILV3, hits give low values
[38] = S. cerevisiae deletion strains, locus YJR066W, strain TOR1 (second series), hits give low values
[39] = S. cerevisiae deletion strains, locus YJR066W, strain TOR1, hits give low values
[40] = S. cerevisiae deletion strains, locus YKL048C, strain ELM1, hits give low values
[41] = S. cerevisiae deletion strains, locus YKL067W, strain YNK1, hits give low values
[42] = S. cerevisiae deletion strains, locus YKL101W, strain HSL1, hits give low values
[43] = S. cerevisiae deletion strains, locus YKL193C, strain SDS22, hits give low values
[44] = S. cerevisiae deletion strains, locus YKL203C, strain TOR2, hits give low values
[45] = S. cerevisiae deletion strains, locus YLR113W, strain HOG1, hits give low values
[46] = S. cerevisiae deletion strains, locus YLR133W, strain CKI1, hits give low values
[47] = S. cerevisiae deletion strains, locus YLR403W, strain SFP1, hits give low values
[48] = S. cerevisiae deletion strains, locus YML070W, strain DAK1, hits give low values
[49] = S. cerevisiae deletion strains, locus YMR001C, strain CDC5, hits give low values
[50] = S. cerevisiae deletion strains, locus YMR205C, strain PFK2 (second series), hits give low values
[51] = S. cerevisiae deletion strains, locus YMR277W, strain FCP1, hits give low values
[52] = S. cerevisiae deletion strains, locus YNL006W, strain LST8, hits give low values
[53] = S. cerevisiae deletion strains, locus YNL020C, strain ARK1, hits give low values
[54] = S. cerevisiae deletion strains, locus YNL161W, strain CBK1, hits give low values
[55] = S. cerevisiae deletion strains, locus YNL183C, strain NPR1, hits give low values
[56] = S. cerevisiae deletion strains, locus YNL207W, strain RIO2, hits give low values
[57] = S. cerevisiae deletion strains, locus YNL222W, strain SSU72, hits give low values
[58] = S. cerevisiae deletion strains, locus YNL307C, strain MCK1 (second series), hits give low values
[59] = S. cerevisiae deletion strains, locus YOL078W, strain AVO1, hits give low values
[60] = S. cerevisiae deletion strains, locus YOL136C, strain PFK27, hits give low values
[61] = S. cerevisiae deletion strains, locus YOR061W, strain CKA2, hits give low values
[62] = S. cerevisiae deletion strains, locus YOR119C, strain RIO1, hits give low values
[63] = S. cerevisiae deletion strains, locus YOR231W, strain MKK1, hits give low values
[64] = S. cerevisiae deletion strains, locus YOR329C, strain SCD5, hits give low values
[65] = S. cerevisiae deletion strains, locus YPL031C, strain PHO85, hits give low values
[66] = S. cerevisiae deletion strains, locus YPL153C, strain RAD53, hits give low values
[67] = S. cerevisiae deletion strains, locus YPL204W, strain HRR25, hits give low values
[68] = S. cerevisiae deletion strains, locus YPL209C, strain IPL1, hits give low values
[69] = S. cerevisiae deletion strains, locus YPL256C, strain CLN2, hits give low values
[70] = S. cerevisiae deletion strains, locus YPR025C, strain CCL1, hits give low values
[71] = S. cerevisiae deletion strains, locus YPR106W, strain ISR1, hits give low values
[72] = S. cerevisiae deletion strains, locus YPR111W, strain DBF20, hits give low values
[73] = S. cerevisiae deletion strains, strain NNK1, hits give low values
[74] = S. cerevisiae deletion strains, strain TSCII, hits give low values

Measured: normalized growth

CCCCOC(=O)NS(=O)(=O)c1sc(CC(C)C)cc1-c1ccc(Cn2c(CC)nc3c(C)cc(C)nc32)cc1
inactive: [1] 1 | S. cerevisiae deletion strains, locus YAL040C, strain CLN3, hits give low values 1.01 | S. cerevisiae deletion strains, locus YCL061C, strain MRC1 (second series), hits give low values 0.999 | S. cerevisiae deletion strains, locus YDR150W, strain NUM1, hits give low values 1.01 | S. cerevisiae deletion strains, locus YDR363W, strain ESC2, hits give low values 0.988 | S. cerevisiae deletion strains, locus YER002W, strain NOP16, hits give low values 0.997 | [2] 0.999 | S. cerevisiae deletion strains, locus YNL128W, strain TEP1, hits give low values 1 | [3] 0.923 | S. cerevisiae deletion strains, locus YNL175C, strain NOP13, hits give low values 1 | S. cerevisiae deletion strains, locus YNL197C, strain WHI3, hits give low values 1 | S. cerevisiae deletion strains, locus YNL224C, strain SQS1, hits give low values 0.98 | S. cerevisiae deletion strains, locus YOR083W, strain WHI5 (second series), hits give low values 0.919

S=C(Nc1ccc(Cl)cc1)Nc1ccc(Cl)cc1
inactive: [4] 0.912 | [5] 0.915 | [6] 0.938 | [7] 0.928 | [8] 0.926 | [9] 0.921 | [10] 0.935 | [11] 0.96 | [12] 0.933 | [13] 0.927 | [14] 0.855 | [16] 0.912 | [17] 0.95 | [18] 0.861 | [19] 0.791 | [20] 0.828 | [21] 0.925 | [22] 0.92 | [23] 0.922 | [24] 0.864 | [25] 0.915 | [26] 0.847 | [27] 0.811 | [28] 0.703 | [30] 0.807 | [31] 0.902 | [32] 0.881 | [33] 0.926 | [34] 0.814 | [35] 0.903 | [36] 0.827 | [37] 0.922 | [38] 0.83 | [39] 0.772 | [40] 0.944 | [41] 0.853 | [42] 0.888 | [43] 0.926 | [44] 0.871 | [46] 0.839 | [47] 0.835 | [48] 0.825 | [49] 0.922 | [50] 0.871 | [51] 0.918 | [52] 0.937 | [53] 0.837 | [54] 0.918 | [55] 0.779 | [56] 0.893 | [57] 0.936 | [58] 0.783 | [59] 0.921 | [60] 0.848 | [61] 0.808 | [62] 0.878 | [63] 0.836 | [64] 0.923 | [65] 0.82 | [66] 0.845 | [67] 0.778 | [68] 0.923 | [70] 0.932 | [71] 0.931 | [72] 0.931 | [73] 0.932 | [74] 0.906
active: [15] 0.894 | [29] 0.662 | [45] 0.717 | [69] 0.819

Cc1nn(-c2ccccc2)nc1C(=O)NNC(=S)Nc1ccc(Cl)cc1
active: S. cerevisiae deletion strains, locus YEL061C, strain CIN8, hits give low values 0.866 | [2] 1.33 [resistant] | S. cerevisiae deletion strains, locus YLR039C, strain RIC1, hits give low values 0.785 | S. cerevisiae deletion strains, locus YNL298W, strain CLA4 (second series), hits give low values 0.835 | S. cerevisiae deletion strains, locus YNR030W, strain Alg12, hits give low values 0.854 | S. cerevisiae deletion strains, locus YPL055C, strain LGE1, hits give low values 0.814 | S. cerevisiae strains, strain wild type, hits give low values 0.887
inactive: [1] 0.957 | S. cerevisiae deletion strains, locus YBR229C, strain ROT2, hits give low values 0.983 | S. cerevisiae deletion strains, locus YCL061C, strain MRC1, hits give low values 1.04 | S. cerevisiae deletion strains, locus YGR078C, strain PAC10, hits give low values 0.991 | [29] 0.889 | S. cerevisiae deletion strains, locus YHR087W, strain rtc3, hits give low values 0.988 | S. cerevisiae deletion strains, locus YJL187C, strain SWE1, hits give low values 0.954 | S. cerevisiae deletion strains, locus YJR043C, strain POL32, hits give low values 0.985 | S. cerevisiae deletion strains, locus YLR058C, strain SHM2 (second series), hits give low values 1.01 | S. cerevisiae deletion strains, locus YLR085C, strain ARP6, hits give low values 0.82 | S. cerevisiae deletion strains, locus YLR262C, strain YPT6, hits give low values 0.858 | S. cerevisiae deletion strains, locus YML094W, strain GIM5, hits give low values 0.904 | S. cerevisiae deletion strains, locus YMR263W, strain SAP30, hits give low values 1.01 | [3] 1.04 | S. cerevisiae deletion strains, locus YNL322C, strain KRE1, hits give low values 1.02 | S. cerevisiae deletion strains, locus YPL241C, strain CIN2, hits give low values 0.929 | S. cerevisiae deletion strains, locus YPR135W, strain CTF4, hits give low values 0.969

CC(C)(C)c1ccc(C(=O)NNC(=S)Nc2ccc(Cl)cc2)cc1
active: [29] 0.731 | [69] 0.839
inactive: [4] 0.958 | [5] 0.978 | [6] 0.972 | [7] 0.974 | [8] 0.965 | [9] 0.983 | [10] 0.936 | [11] 0.978 | [12] 0.96 | [13] 0.971 | [14] 0.932 | [15] 0.986 | [16] 0.968 | [17] 0.954 | [18] 0.931 | [19] 0.895 | [20] 0.949 | [21] 0.937 | [22] 0.96 | [23] 0.98 | [24] 0.98 | [25] 0.957 | [26] 0.939 | [27] 0.974 | [28] 0.862 | [30] 0.916 | [31] 0.984 | [32] 0.904 | [33] 0.973 | [34] 0.898 | [35] 0.93 | [36] 0.953 | [37] 0.986 | [38] 0.845 | [39] 0.903 | [40] 0.996 | [41] 0.909 | [42] 0.91 | [43] 0.97 | [44] 1.01 | [45] 0.878 | [46] 0.938 | [47] 0.96 | [48] 0.921 | [49] 0.953 | [50] 0.933 | [51] 0.949 | [52] 0.981 | [53] 0.933 | [54] 0.986 | [55] 0.962 | [56] 0.971 | [57] 0.976 | [58] 0.896 | [59] 0.97 | [60] 0.919 | [61] 0.969 | [62] 0.964 | [63] 0.916 | [64] 0.983 | [65] 0.927 | [66] 0.873 | [67] 0.907 | [68] 0.968 | [70] 0.979 | [71] 0.984 | [72] 0.927 | [73] 0.997 | [74] 0.974
